Source: PubChem
DRD3 antagonist: qHTS of D3 Dopamine Receptor Antagonist: qHTS; D(3) dopamine receptor (Homo sapiens), P35462; D3R cells, DiscoveRx beta-arrestin luminescence, antagonist mode; active compounds read low; max response, negative = inhibition, %; 360,000 tested, 2.5% active; AID 652054, 2013; in the data active means max response below about -50%; inconclusive means no clear call, values can overlap the other calls
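Cells plated overnight at 1500 cells/well, then exposed to library compounds with dopamine controls for 90 minutes at 37 degrees C. DiscoveRx reagent added for 30–60 minutes at room temperature; luminescence read, quantitative HTS format.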
B2AR arrestin: qHTS assay of beta-arrestin-biased ligands of beta2-adrenergic receptor | Beta-2 adrenergic receptor (Homo sapiens), P07550 | beta-arrestin recruitment to beta2AR, cell-based reporter | Potency, µM (top dose mostly 46.1 µM), hits mostly activators | 330,000 tested, 0.02% active | AID 492947, 2010; active means well fitted activation curve with a large enough effect; inconclusive means small, poorly fitted or top-dose-only effect; further: nearly all actives have a fitted effect of over 65% in size
D3 ag: qHTS of D3 Dopamine Receptor Agonist: qHTS | D(3) dopamine receptor (Homo sapiens), P35462 | D3R DiscoveRx beta-arrestin cells, luminescence, 90 min | max activation, % | 410,000 tested, 0.58% active | AID 652048, 2013; in the data active means max activation above about 30%
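Cells at 1500/well, incubated overnight, then treated with pinned compounds (dopamine as control) for 90 min at 37 degrees C. DiscoveRx reagent added for 30 - 60 minutes at room temperature; luminescence read.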
TSHR antagonist: Antagonists of the Thyroid Stimulating Hormone Receptor: HTS campaign | activity change, negative = inhibition, % at 11.5 µM | 330,000 tested, 0.2% active | TSHR-expressing cells, TSH-stimulated cAMP HTRF, 2 h; active compounds read low;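 active means activity change below a set negative limit, meaning inhibition stronger than a set level, cut at about -70% in these data; inconclusive means activity change between two set negative limits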
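Inhibition of cAMP made by TSHR-expressing cells under TSH stimulation (4nM final, EC80; 2 h, 37 deg C) is quantified with a one-step lysis HTRF kit, anti-cAMP cryptate versus cAMP-d2.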
Numbers stand for hits; – = inactive; ? = inconclusive; · = no result given. A selection: hits, their analogues and other compounds. The true share with any hit is near 2.9%.

SMILES | DRD3 antagonist | B2AR arrestin | D3 ag | TSHR antagonist
Nc1c(C(=O)NCCCc2ccccc2)c2nc3ccccc3nc2n1Cc1cccs1 | – | – | 35.4 | –
c1ccc(C2(N3CCCCC3)CCCCC2)cc1 | – | – | – | –
COc1cc(N2C(=O)CC(=O)NC2=O)cc(OC)c1OC | – | – | – | -129.7
COc1ccc(N2CCN(Cc3nc4ccccc4[nH]3)CC2)cc1 | – | – | – | –
CCC(=O)OC1(Cc2ccc(CC)cc2)CC(C)N(C)CC1C (stereo unspecified) | -56.4 | – | – | –
CCN(CC)S(=O)(=O)c1ccc(NN=C(C#N)C#N)cc1 | – | – | – | -70.3
COc1ccc(C2(C#N)CC[N+](C)(C)CC2)cc1 | – | – | – | –
COc1ccc2nc(-c3ccc(CN4CCC(n5c(=O)[nH]c6ccccc65)CC4)cc3)c(-c3ccccc3)nc2c1 | -52.8 | · | – | ·
COc1ccccc1N1CCN(Cc2cnc(-c3ccccc3)[nH]2)CC1 | -82.9 | – | – | –
Oc1ccc(-[n+]2c(-c3ccccc3)cc(-c3ccccc3)cc2-c2ccccc2)cc1 | – | – | – | –
Cc1ccccc1CN1CCN(Cc2ccccc2)CC1 | ? | – | – | –
CC1=C(N2CC2)C(=O)C(CO)=C(N2CC2)C1=O | -95.6 | · | – | ·
COc1ccc(N2C(=O)CC(N3CCC(n4c(=O)[nH]c5ccccc54)CC3)C2=O)cc1 (stereo unspecified) | – | – | – | –
CCCCCc1cc(O)c2c(c1)OC(C)(C)c1ccc(C)cc1-2 | · | · | – | ·
CC(C)(O)[C@@H]1C2OC(=O)[C@@H]1[C@]1(O)C[C@H]3O[C@]34C(=O)O[C@H]2[C@]14C (tested in a mixture with another compound) | · | · | · | –
On1ccccc1=S | -139.6 | ? | – | –
O=c1[nH]c2ccccc2n1C1CCN(Cc2ccc(-c3nc4ccc(F)cc4nc3-c3ccccc3)cc2)CC1 | -95.9 | · | – | ·
COc1cccc(C2(O)CCN(Cc3ccncc3)CC2)c1 | -62.1 | – | – | –
c1ccc2oc(N3CCNCC3)nc2c1 | – | – | – | –
Cc1ccsc1C(=O)C1CCCN(Cc2cccc(-n3cccn3)c2)C1 (stereo unspecified) | -79.9 | – | – | –
CC1CN(CCc2ccccc2)CC(C)O1 (stereo unspecified) | – | – | – | –
S=C=Nc1cccc(C2(N3CCCCC3)CCCCC2)c1 | – | ? | 84.0 | –
CCCCn1nnnc1C(C1CC1)N1CCC(n2c(=O)[nH]c3ccccc32)CC1 (stereo unspecified) | – | · | – | ·
CN1CCN(c2cc([N+](=O)[O-])ccc2Cl)CC1 | -99.4 | – | – | –
Cc1cccc(N2CCN(CCc3ccccc3)CC2)c1C | -67.6 | – | – | –
SMILES | DRD3 antagonist | B2AR arrestin | D3 ag | TSHR antagonist
Cc1ccc2nc(-c3ccc(CN4CCC(n5c(=O)[nH]c6ccccc65)CC4)cc3)c(-c3ccccc3)nc2c1 | – | · | – | ·
COc1ccc(OC)c(C(O)C2CCCCN2)c1 (stereo unspecified) | -61.3 | – | – | –
O=c1[nH]c2ccccc2n1C1CCN(Cc2ccc(-c3nc4ccccc4nc3-c3ccccc3)cc2)CC1 | -92.3 | · | – | ·
O=C(OC1CCN(CCCl)CC1)C(c1ccccc1)c1ccccc1 | -94.8 | – | – | –
O=C([O-])c1ccc(-[n+]2c(-c3ccccc3)cc(-c3ccccc3)cc2-c2ccccc2)cc1 | – | – | 54.7 | –
CN1CCN(c2ccc([N+](=O)[O-])cc2Cl)CC1 | – | – | – | –
OC12ONC(c3ccccn3)C1N1CCC2CC1 (stereo unspecified) | ? | 18.4µM | – | –
CCN1CCN(Cc2cc(Br)cc(OC)c2O)CC1 | -52.9 | – | – | –
O=C(Cc1c(Cl)cccc1Cl)N1CCN(Cc2ccccc2)CC1 | -50.8 | – | – | –
c1cc2c(c(NC3=NCCN3)c1)CCCC2 | · | · | – | ·
O=c1[nH]c2ccccc2n1CCCN1CCC(n2c(=O)[nH]c3cc(Cl)ccc32)CC1 | -102.7 | · | – | –
COc1ccc2c(c1)C13CCCCC1C(C2)N(C)CC3 (stereo unspecified) | · | · | · | –
CCOc1ccc(C2(C#N)CC[N+](C)(C)CC2)cc1 | -50.7 | – | – | –
Cc1cc(O)c(CN2CC=C(c3ccccc3)CC2)cc1C(C)C | -72.7 | – | – | –
O=C1C[C@@H]2OCC=C3CN4CC[C@]56c7ccccc7N1[C@H]5[C@H]2[C@H]3C[C@H]46 | · | · | – | ·
C[C@]12C[C@H]3S[C@H]3C[C@@H]1CC[C@@H]1[C@@H]2CC[C@]2(C)[C@@H](O)CC[C@@H]12 | · | · | – | ·
CCOC(=O)c1cccc(C2=C(CNC(=O)c3ccc([N+](=O)[O-])cc3)[C@H]3CC[C@@H](C2)N3Cc2ccccc2)c1 | -97.7 | · | – | ·
C[C@@H](N)C(=O)c1ccccc1 | · | · | – | ·
Cc1ccc(CC(=O)N2CCN(Cc3ccccc3)CC2)cc1 | – | – | – | –
Cc1ccsc1C(=O)C1CCCN(Cc2ccc(-n3cccn3)cc2)C1 (stereo unspecified) | -62.7 | – | – | –
c1ccc2c(CN3CCN(C4CCCCC4)CC3)c[nH]c2c1 | -67.5 | – | – | –
COCCNCCOc1ccc(C(C)(C)c2ccccc2)cc1 | -57.2 | – | – | –
c1ccc2c(N3CCNCC3)nsc2c1 | -70.4 | – | – | –
CCCCCn1c(N)c(C(=O)NCc2cccs2)c2nc3ccccc3nc21 | – | – | – | –
CNCCc1ccc(O)c(O)c1 | – | · | 115.8 | –
SMILES | DRD3 antagonist | B2AR arrestin | D3 ag | TSHR antagonist
COc1cccc(CN2CCN(Cc3cccc(F)c3)CC2)c1 | – | – | – | –
COCCCN1CCN(c2nnc3n2-c2sc(Br)cc2C(c2ccccc2Cl)=NC3)CC1 | -56.5 | – | – | –
COc1ccccc1N1CCN(CCc2ccccc2)CC1 | -103.8 | – | – | –
OC(CN1CCC(c2c[nH]c3ccccc23)CC1)C(F)(F)F (stereo unspecified) | -62.7 | – | – | –
CCC(=O)OC1(c2cccc(C)c2)CC(C)N(C)CC1C (stereo unspecified) | – | – | – | –
Cc1ccc(N2CCN(CCc3ccccc3)CC2)cc1 | -66.0 | – | – | –
CC(C)Cc1nc2cccnc2n1C1CCNCC1 | · | · | – | ·
CC(=O)NC1CCSC1=O (stereo unspecified) | · | · | – | ·
Cc1ccccc1CN1C(=O)C(C)N=C(c2ccccc2)c2ccccc21 (stereo unspecified) | · | · | – | ·
CN1CC(C(=O)c2cccs2)C(c2ccc(Cl)cc2)C1 (stereo unspecified) | -74.6 | – | – | –
COc1ccc(OC)c(C[C@H](C)N)c1 | · | · | – | ·
Oc1c(Br)cc(Br)cc1CN1CCN(Cc2ccccc2)CC1 | ? | – | – | –
CC1(C)S[C@@H]2[C@H](N3C(=O)C(c4ccccc4)NC3(C)C)C(=O)N2[C@H]1C(=O)O (stereo partly specified) | · | · | – | ·
